Assay results from PubChem BioAssay (NCI).
About 83,000 compounds went through this panel and 20% of them were active in at least one assay; those are over-represented in the sample as a whole.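 Growth was measured after 48 h exposure to one concentration of compound in 96-well plates. Values under 10 count as active.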 Calls of active or inactive are those of the source.

Columns and labels:
Assay in all cases: NCI-60 one-dose screen, 48 h (100 = growth as untreated, 0 = no growth, -100 = all killed)
Settings in all cases: 10 µM unless noted
T-47D breast = system: T-47D breast
BT-549 breast = system: BT-549 breast
MDA-MB-435 melanoma = system: MDA-MB-435 melanoma
SW-620 colon = system: SW-620 colon
MCF7 breast = system: MCF7 breast
HCT-116 colon = system: HCT-116 colon
HCC-2998 colon = system: HCC-2998 colon
KM12 colon = system: KM12 colon

Measured: growth

Cc1ccc(Cc2cnc(NC(=O)/C=C/c3cccc(C)c3)s2)cc1
active: BT-549 breast -5.4% | MDA-MB-435 melanoma -44.7% | HCT-116 colon 2.53%
inactive: T-47D breast 39.8% | SW-620 colon 17% | MCF7 breast 14.6% | HCC-2998 colon 12.4% | KM12 colon 16.1%

CSc1ccc(N(C)c2nc(C)nc3c2CCC3)cc1
inactive: T-47D breast 64.5% | BT-549 breast 23.6% | SW-620 colon 28.1% | MCF7 breast 16%
active: MDA-MB-435 melanoma -12.8% | HCT-116 colon 0.112% | HCC-2998 colon 8.45% | KM12 colon 8.57%

Cc1csc(Nc2nc(-c3cccc(Br)c3)nc(C(Cl)(Cl)Cl)n2)n1
inactive: T-47D breast 13.9% | BT-549 breast 85.4% | MDA-MB-435 melanoma 65.3% | SW-620 colon 52.6% | MCF7 breast 28.9% | HCT-116 colon 47.7% | HCC-2998 colon 16.1% | KM12 colon 27.7%

COC(=O)[C@]12CC[C@@H](C)[C@H](C)[C@@H]1C1=CC(=O)[C@@H]3[C@@]4(C)C[C@@H](OC(C)=O)[C@H](OC(C)=O)[C@@](C)(COC(C)=O)[C@@H]4C(=O)C[C@@]3(C)[C@]1(C)CC2
inactive: T-47D breast 45.1% | BT-549 breast 17.8% | MDA-MB-435 melanoma 57.8% | SW-620 colon 50.2% | MCF7 breast 42.5% | HCT-116 colon 22.6% | HCC-2998 colon 68.7% | KM12 colon 44.7%

CCc1ccc(-c2ccc(Nc3ccccc3)nn2)cc1S(N)(=O)=O
inactive: T-47D breast 53.3% | BT-549 breast 83.3% | MDA-MB-435 melanoma 36.1% | SW-620 colon 54.1% | MCF7 breast 84.3% | HCT-116 colon 72.6% | HCC-2998 colon 85.4% | KM12 colon 40.6%

CCc1cccc(CC)c1NC(=O)c1sc2nc3c(cc2c1N)CCCC3
inactive: T-47D breast 64.3% | BT-549 breast 74.8% | SW-620 colon 70.8% | MCF7 breast 42.5% | HCT-116 colon 71% | HCC-2998 colon 95.4% | KM12 colon 70%
active: MDA-MB-435 melanoma 7.29%

CC(=O)c1c(C)[nH]c(-c2nc3ccc(N4CCN(C)CC4)cc3[nH]2)c1-c1ccc(N(C)C)cc1
inactive: T-47D breast 23.8% | BT-549 breast 51.6% | MDA-MB-435 melanoma 27.1% | SW-620 colon 56.8% | HCT-116 colon 23.2% | HCC-2998 colon 30.3% | KM12 colon 37.2%
active: MCF7 breast 8.22%

Cc1oc(-c2ccccc2Cl)cc1C(=O)Nc1ccc(S(N)(=O)=O)cc1
inactive: T-47D breast 83.2% | BT-549 breast 104% | MDA-MB-435 melanoma 102% | SW-620 colon 108% | MCF7 breast 92.7% | HCT-116 colon 102% | HCC-2998 colon 103% | KM12 colon 101%

O=C1CCN2C(=O)Nc3ccccc3C2C1 (stereo not drawn)
inactive: T-47D breast 100% | BT-549 breast 109% | MDA-MB-435 melanoma 97.5% | SW-620 colon 99.8% | MCF7 breast 95.3% | HCT-116 colon 98.6% | HCC-2998 colon 100% | KM12 colon 106%

COC(=O)[C@]12CC[C@@H](C)[C@H](C)[C@@H]1C1=CC[C@@H]3[C@@]4(C)C[C@@H](O)[C@H](O)[C@@](C)(CO)C4=CC[C@@]3(C)[C@]1(C)CC2
active: T-47D breast -26.5% | BT-549 breast -80.2% | MDA-MB-435 melanoma -53.1% | SW-620 colon -55.5% | MCF7 breast -37.1% | HCT-116 colon -37.5% | HCC-2998 colon -86.5% | KM12 colon -70.8%

Clc1ccc2c(NCCNc3nc(-c4ccccc4)cc(-c4ccccc4)n3)ccnc2c1
active: T-47D breast -59.7% | MDA-MB-435 melanoma -82.6% | SW-620 colon -53.7% | MCF7 breast -68.7% | HCT-116 colon -69.9% | HCC-2998 colon -28.7% | KM12 colon 5.29%
inactive: BT-549 breast 75.1%

C=C(C)[C@@H]1CC[C@]2(C)[C@H](CC[C@@H]3[C@H]4[C@H]5OC[C@@]4(CCC5(C)C)CC[C@]32C)[C@@]1(C)CCCN
inactive: T-47D breast 23% | BT-549 breast 93.8% | MDA-MB-435 melanoma 49.2% | KM12 colon 23.9%
active: SW-620 colon -45.1% | MCF7 breast 0.266% | HCT-116 colon 4.71% | HCC-2998 colon -68.4%

C#Cc1cc2c(N)c(C(=O)c3cc(OC)c(OC)c(OC)c3)[nH]c2cc1OC
inactive: T-47D breast 25.7% | BT-549 breast 57.4% | SW-620 colon 18.4% | MCF7 breast 19.7% | HCT-116 colon 29.9% | HCC-2998 colon 64.3% | KM12 colon 31.5%
active: MDA-MB-435 melanoma -15.8%

N#C/C(=C\c1ccc(-c2ccc(F)cc2)o1)c1nc(-c2ccco2)cs1
active: T-47D breast -26.3%
inactive: BT-549 breast 106% | MDA-MB-435 melanoma 102% | SW-620 colon 96.5% | MCF7 breast 11.7% | HCT-116 colon 101% | HCC-2998 colon 51% | KM12 colon 60.6%

O=C(O)/C(=C/c1ccc(O)cc1)c1ccccc1
inactive: T-47D breast 94.6% | BT-549 breast 95.5% | MDA-MB-435 melanoma 109% | SW-620 colon 105% | MCF7 breast 98% | HCT-116 colon 92.7% | HCC-2998 colon 95.8% | KM12 colon 107%

CC(C)=CCC/C(C)=C/CC/C(C)=C/CC/C(C)=C/CSC[C@H](NC(=O)CCCCCN1CCN(C)CC1)C(=O)NC1CCCCC1
inactive: T-47D breast 58.3% | BT-549 breast 102% | MDA-MB-435 melanoma 48.5% | MCF7 breast 17% | HCC-2998 colon 63.8% | KM12 colon 81.7%
active: SW-620 colon -12.9% | HCT-116 colon 6.51%

O=C(NCN1C(=O)c2cccc3cccc(c23)C1=O)N1CCC(Cc2ccccc2)CC1
inactive: T-47D breast 88% | BT-549 breast 98.4% | MDA-MB-435 melanoma 104% | SW-620 colon 100% | MCF7 breast 87.5% | HCT-116 colon 87% | HCC-2998 colon 109% | KM12 colon 99.4%

Brc1ccc2c(c1)c(-c1nc(-c3c[nH]c4ncccc34)cs1)cn2CCCN1CCCCC1
inactive: T-47D breast 45% | BT-549 breast 72.8% | HCC-2998 colon 34.8% | KM12 colon 14.5%
active: MDA-MB-435 melanoma -84% | SW-620 colon -63.5% | MCF7 breast -68.1% | HCT-116 colon -62.7%

NCCn1cc(-c2nc(-c3c[nH]c4ncccc34)cs2)c2ccccc21
inactive: T-47D breast 22.6% | BT-549 breast 98.9% | MDA-MB-435 melanoma 98.3% | SW-620 colon 96.1% | MCF7 breast 60.4% | HCT-116 colon 94.5% | HCC-2998 colon 93.8% | KM12 colon 73.4%

Cc1ccc2[nH]cc(-c3nc(-c4cn(C)c5ncccc45)cs3)c2c1
inactive: T-47D breast 41.5% | BT-549 breast 82.9% | MDA-MB-435 melanoma 79.3% | SW-620 colon 109% | MCF7 breast 55.1% | HCT-116 colon 74.9% | HCC-2998 colon 88.8% | KM12 colon 77.9%

COc1ccc(-c2cc(/C=C/C(=O)c3ccc(OC)c(OC)c3)[nH]n2)cc1
active: BT-549 breast -34.2% | SW-620 colon -70.5% | MCF7 breast 6.07% | HCT-116 colon -40.7% | KM12 colon -79.9%
inactive: T-47D breast 22.2% | MDA-MB-435 melanoma 21.3% | HCC-2998 colon 92.7%

Cn1cc(-c2csc(-c3c[nH]c4ccc(F)cc34)n2)c2cccnc21
inactive: T-47D breast 44.3% | BT-549 breast 57.4% | SW-620 colon 26.5% | MCF7 breast 19.3% | HCT-116 colon 23.1% | HCC-2998 colon 71.7% | KM12 colon 20.6%
active: MDA-MB-435 melanoma -28%

O=c1c(CNc2ccc(S(=O)(=O)Nc3ncccn3)cc2)coc2ccccc12
inactive: T-47D breast 81.1% | BT-549 breast 93.6% | MDA-MB-435 melanoma 119% | SW-620 colon 98.4% | MCF7 breast 86.1% | HCT-116 colon 91.3% | HCC-2998 colon 101% | KM12 colon 115%

O=C(Nc1ccc(/C=C2\SC(=O)N(Cc3ccc(OC(F)(F)F)cc3)C2=O)cc1)c1ccc(Cl)c([N+](=O)[O-])c1
inactive: BT-549 breast 75.3% | MDA-MB-435 melanoma 99.6% | HCT-116 colon 67.5% | HCC-2998 colon 96.7% | KM12 colon 53.1%
active: T-47D breast 4.78% | SW-620 colon 2.11% | MCF7 breast 1.61%

COc1cc2[nH]c(C(=O)c3cc(OC)c(OC)c(OC)c3)c(N)c2cc1C#CC1CC1
active: MDA-MB-435 melanoma 2.06%
inactive: T-47D breast 32.8% | BT-549 breast 53.4% | SW-620 colon 22.5% | MCF7 breast 17.6% | HCT-116 colon 19.1% | HCC-2998 colon 66.1% | KM12 colon 18%

COc1ccc2c3c(c4ccccc4cc13)C(=O)N(CCN(C)CCN)C2=O
inactive: BT-549 breast 26.1%
active: T-47D breast 6.79% | MDA-MB-435 melanoma -92.6% | SW-620 colon -66.5% | MCF7 breast -88.2% | HCT-116 colon -94.8% | HCC-2998 colon -80.2% | KM12 colon -68.6%

COc1cccc(-c2nn(-c3ccccc3)cc2-c2ccnc(NCCCNS(=O)(=O)c3ccc(Cl)cc3)c2)c1
inactive: T-47D breast 14.2% | BT-549 breast 58.1% | MDA-MB-435 melanoma 42.9% | SW-620 colon 62.6% | MCF7 breast 24.3% | HCT-116 colon 31.1% | HCC-2998 colon 33.5% | KM12 colon 38.9%

CCN(CC)CCCCCCNc1ccnc2cc(Cl)ccc12
inactive: T-47D breast 91% | BT-549 breast 86.3% | MDA-MB-435 melanoma 88.5% | SW-620 colon 83.3% | MCF7 breast 82.7% | HCT-116 colon 59.1% | HCC-2998 colon 107% | KM12 colon 84.9%

N#C/C(=C\c1ccc(-c2cccc(C(F)(F)F)c2)o1)c1nc(-c2ccco2)cs1
inactive: BT-549 breast 97% | MDA-MB-435 melanoma 102% | SW-620 colon 104% | MCF7 breast 22.4% | HCT-116 colon 91.7% | HCC-2998 colon 29.5% | KM12 colon 65.5%
active: T-47D breast -17.6%

COc1ccccc1-n1cnc(N)c1C(=O)c1cc(OC)c(OC)c(OC)c1
inactive: T-47D breast 49.8% | BT-549 breast 47.1% | SW-620 colon 23.7% | MCF7 breast 12.4% | HCT-116 colon 24.5% | HCC-2998 colon 61.7% | KM12 colon 16.1%
active: MDA-MB-435 melanoma -15%

CC(=O)OCCCCCCn1c2ccccc2c2c3c(c4c5ccccc5n(C)c4c21)C(=O)N(O)C3=O
inactive: T-47D breast 42.9% | BT-549 breast 69.2% | MDA-MB-435 melanoma 75.9% | SW-620 colon 76.4% | MCF7 breast 30.4% | HCT-116 colon 48.6% | HCC-2998 colon 76% | KM12 colon 68.8%
